# Data as given in publication PMC12136788.
# Substitutions are numbered along the chain they refer to. Whole data set: some 24,000 sequences, median “enrichment r” near 0.99, cut for the highest 2% near 3.7. This is one part of a sample in which the highest values are shown more often than they occur.
# T1: UNK ZnF1-3 (human, UniProt Q9C0B0 31-174)
# T1 sequence: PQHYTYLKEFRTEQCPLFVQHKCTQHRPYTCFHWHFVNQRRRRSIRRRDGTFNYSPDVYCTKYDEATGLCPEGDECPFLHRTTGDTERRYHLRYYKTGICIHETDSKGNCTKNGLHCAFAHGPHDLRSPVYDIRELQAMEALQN
# B1: 52131286_52135943_886_CDS_ENSMUSG00000022637_ENSMUST00000114471|mouse|control|control (ssRNA)
# RNA: GGGAGUUCUACAGUCCGACGAUCCGUGAGAAAUGCCAUGUAUCCCGGGUGAGUCACAGCCAAGAAGUUCCAAUUCCGUAAAAUAGAGCCCCAGGGCUGAAAUAGCCUGGUAAAAAUAUCAAAUUCAAACACUGAGAUGUAAUCCAACAGAGGAUUGAGCAUCA
# B2: chr1:130485734:130485735:-_ENSMUSG00000045382_ENSMUST00000052172|mus_hu|FALSE|FALSE (ssRNA)
# RNA: GGGAGUUCUACAGUCCGACGAUCGAUGAAGGAGUCGAUGCUGAUCCCAAUGUAGUAAGGCAGCCAACAGGCGAAGAAAGCCAGGAUGAGGAUGACUGUGGUCUUGAGGGCCUUGCGCUUCUGGUGGCCCUUGGAGUGUGACAGCAACAGAGGAUUGAGCAUCA
# B3: chr20:61576232:61576233:+_ENSG00000101193_ENST00000266069|hu_hu|FALSE|FALSE (ssRNA)
# RNA: GGGAGUUCUACAGUCCGACGAUCGGAUCCACCACGCAAGCGCAGGCGCUACUUGGGCUCCUCAAUCACACCCUUGCUGAGGUCUGUCAUUUUGGGAUAUUUUACUUUCUUCUGGUCCAGCUCGUUCUGAGCCCAAAGUAGUAGCAACAGAGGAUUGAGCAUCA
# B4: chr17:60770872:60770873:+_ENSG00000011028_ENST00000303375|hu_hu|hu_hu_hu_mus_True|1_78 (ssRNA)
# RNA: GGGAGUUCUACAGUCCGACGAUCUCUUUAAAAAAAAAAAAAAAAAGACAAACAAUAAUAAUGGCACUCGAGAAUCAAGAACUACAAUAGAGGGUCCGCUUUGAGUUUUUGUUCACAUCGUCCUGCACUGGGACACGACCAGGACAACAGAGGAUUGAGCAUCA
# B5: chr17:60770872:60770873:+_ENSG00000011028_ENST00000303375|hu_hu|hu_hu_hu_mus_True|78_78 (ssRNA)
# RNA: B4 RNA with A137G, C138G, C139G, G141C, G142U, A143G
# B6: chr17:60770872:60770873:+_ENSG00000011028_ENST00000303375|hu_hu|hu_hu_hu_mus_True|28_78 (ssRNA)
# RNA: GGGAGUUCUACAGUCCGACGAUCUCUUUAAAAAAAAAAAAAAAAAGACAAACAAUAAUAAUGGCACUCGAGAAUCAAGAACUACAAUAGAGGGUCCGCUUUGAGUUGUCCAUGUUCUCGUCCUGCACUGGGACACGGGGACUGCAACAGAGGAUUGAGCAUCA
# B7: chr17:60770872:60770873:+_ENSG00000011028_ENST00000303375|hu_hu|hu_hu_hu_mus_True|8_78 (ssRNA)
# RNA: GGGAGUUCUACAGUCCGACGAUCUCUUUAAAAAAAAAAAAAAAAAGACAAACAAUAAUAAUGGCACUCGAGAAUCAAGAACUACAAUAGAGGGUCCGCUUUGAGUUUUUGUUCACAUCGUCCUGCAACGCUGUCGCGGGACUGCAACAGAGGAUUGAGCAUCA
# B8: chr17:60770872:60770873:+_ENSG00000011028_ENST00000303375|hu_hu|hu_hu_hu_mus_True|58_78 (ssRNA)
# RNA: B4 RNA with A77U, G78C, A86G, A137G, C138G, C139G, G141C, G142U, A143G
# B9: chr17:60770872:60770873:+_ENSG00000011028_ENST00000303375|hu_hu|hu_hu_hu_mus_True|28_88 (ssRNA)
# RNA: GGGAGUUCUACAGUCCGACGAUCUCUUUAAAAAAAAAAAAAAAAAGUUUAAAAACAAUAGCACAUUUCGAGAAUCAAGAACUACAAUAGAGGGUCCGCUUUGAGUUGUCCAUGUUCUCGUCCUGCACUGGGACACGGGGACUGCAACAGAGGAUUGAGCAUCA
# B10: chr17:60770872:60770873:+_ENSG00000011028_ENST00000303375|hu_hu|hu_hu_hu_mus_True|78_88 (ssRNA)
# RNA: GGGAGUUCUACAGUCCGACGAUCUCUUUAAAAAAAAAAAAAAAAAGUUUAAAAACAAUAAUGGCACUCGAGAAUCAAGAACUACAAUAGAGGGUCCGCUUUGAGUUUUUGUUCACAUCGUCCUGCACUGGGACACGGGGACUGCAACAGAGGAUUGAGCAUCA
# B11: chr11:10830335:10830336:-_ENSG00000110321_ENST00000339995|hu_hu|FALSE|FALSE (ssRNA)
# RNA: GGGAGUUCUACAGUCCGACGAUCGCAGCUGCCUCCUCAGGAUCCGGUCGUCGGGGAUAGGGAAGGGAGGGGAAAGGGGAACGGAAAACAAAAAAAAGGGGGAGGGAAGGGGGAGGAAGGAGUCGGGGACGGCCUCAAACUCAGCAACAGAGGAUUGAGCAUCA
# B12: chr2:168009416:168009417:-_ENSMUSG00000051149_ENSMUST00000088001|perfect_dup|FALSE|FALSE (ssRNA)
# RNA: GGGAGUUCUACAGUCCGACGAUCCAUAUGGUUGAGCAGAGUAUCUGUGGGUAAAUAGCGAUUACAGUAGAGGCAUUUGCUAGUAAAAUUGUGUAUUUUCAUAAUGUAGUUGGCUACUGCUGGGACUUUCUCAGCUUUAUGUUCCAACAGAGGAUUGAGCAUCA
# B13: chr1:84034342:84034343:-_ENSMUSG00000045658_ENSMUST00000168574|mus_mus|FALSE|FALSE (ssRNA)
# RNA: GGGAGUUCUACAGUCCGACGAUCGCCUGAGAAUGGUGAAAAUAGGCGUGGAGAUCUCCCAGCAGGAAGUGUUGGAAUAGGAGAGGAAAAAAAAAGUGAGAGGAGAGUCUGGAACCUUCCUCCCCAUCUGUACUCUCCUCAAGACAACAGAGGAUUGAGCAUCA
# B14: 133834401_133834521_965_CDS_ENSMUSG00000050890_ENSMUST00000105876|mouse|control|control (ssRNA)
# RNA: GGGAGUUCUACAGUCCGACGAUCUUUCAUUCGCCCAUUCAUAGACUUUUUCUUCACAGGGAUGAGAAGUUCCAUUUUGGGGUUUUCCAGAAGUGCCUCCCCAACAGGCACAAUUUCAGUCCCCUGCUUUACGUAACUCCCCAACAACAGAGGAUUGAGCAUCA
# B15: chr8:95500983:95500984:-_ENSG00000164944_ENST00000437199|hu_hu|hu_hu_hu_mus_True|78_78 (ssRNA)
# RNA: GGGAGUUCUACAGUCCGACGAUCAGAACACAUCUAUCGAGUAAAGGACCGUACAUGGACGACCUCUCCACUGCCUCCACUAACAAACUUUCCUCUCGAGCCUCCACUGCCGCUAUUUGUACUAGCCCAGGACGGUCCCAGGCCCAACAGAGGAUUGAGCAUCA
# B16: chr7:141450121:141450122:+_ENSG00000106028_ENST00000265304|hu_mus|hu_hu_hu_mus_True|38_68 (ssRNA)
# RNA: GGGAGUUCUACAGUCCGACGAUCUCAUCCGUUCUAUGCCUUUUCUUUUGUCUGGUCACUCAGAAAUAUAAUAUUAUCAGCUAUGAUUGUUGUUGCUUGUCGCCUCACAUUGUUUUUAUCCAUGUACUCGCCAUAGUCCACUUUCAACAGAGGAUUGAGCAUCA
# B17: chr8:98731313:98731314:+_ENSG00000147649_ENST00000336273|hu_mus|motif|central (ssRNA)
# RNA: GGGAGUUCUACAGUCCGACGAUCACAAGCUUUCUCCUGUUUUGGUCGGGCUUUUGAGGUAUUCACUGGAAGCUCUUCUCGGGUGUCCUUUUCUAGGUCUUCUGUGUCCUGUGUGUGAGAGUUAUCUUCCCCUUGCUUCUUCUUCAACAGAGGAUUGAGCAUCA
# B18: 93992280_93998312_1055_3pUTR_ENSMUSG00000055932_ENSMUST00000069718|mouse|control|control (ssRNA)
# RNA: GGGAGUUCUACAGUCCGACGAUCAUCAAAGGAUUUCAACGAGACGUCGCCAUCGUCUGAGUCAUUGAGGACAUUCUGCAGCGCCAACUGACAGCGUUCUAAGAUAUAAUCCAAGGUGCCUGUUGAGCACUCUGCCACACGGUGCAACAGAGGAUUGAGCAUCA
# B19: chrX:20248820:20248821:+_ENSMUSG00000001924_ENSMUST00000001989|mus_mus|mus_mus_mus_hu_True|58_88 (ssRNA)
# RNA: GGGAGUUCUACAGUCCGACGAUCGGCGAAGUCCGUCACCACAAAGUCAGGCUCUACCAGUGAGGCCACCAAGGAUUUAAAACUAAUCUUCUUAGGUACUUUGACCUGACUGACGAUGCCUCCACGGAUGUAGUCGGAGAAGUUCAACAGAGGAUUGAGCAUCA
# B20: chr17:60770872:60770873:+_ENSG00000011028_ENST00000303375|hu_hu|hu_hu_hu_mus_True|48_78 (ssRNA)
# RNA: B10 RNA with U47A, U48C, U49A, A52C, C55U, U87A, A88G, G89A, G91A, U94G
# B21: chr17:60770872:60770873:+_ENSG00000011028_ENST00000303375|hu_hu|hu_hu_hu_mus_True|18_78 (ssRNA)
# RNA: GGGAGUUCUACAGUCCGACGAUCUCUUUAAAAAAAAAAAAAAAAAGACAAACAAUAAUAAUGGCACUCGAGAAUCAAGAACUACAAUAGAGGGUCCGCUUUGAGUUUUUGUUCACAACAUUGUCCCCUGGGACACGGGGACUGCAACAGAGGAUUGAGCAUCA
# B22: chr2:204281756:204281757:+_ENSG00000138443_ENST00000261017|hu_hu|motif|central (ssRNA)
# RNA: GGGAGUUCUACAGUCCGACGAUCCUUUUCCAAGUAAGAACGUGGAGCCCACGGUGGGUCCUCUUCAGCAUAAGGAUCACGGUACUCAACCACAGCAGCUUCCUCCUCUUCGUAAUCUUCUGGAGGAGGAGGAGGUGGGGGAGACAACAGAGGAUUGAGCAUCA
# Target: T1, UNK ZnF1-3
# Experiment: nsRBNS (natural sequence RNA bind-n-seq); RBNS binding buffer (assumed for nsRBNS): 25 mM Tris pH 7.5, 150 mM KCl, 3 mM MgCl2, 0.01% Triton X-100, 500 ug/ml BSA, 20 U/ml SUPERase-In, 4 C; UNK is unkempt and MSI1 is Musashi-1; names of the RNAs are library labels; protein concentration not given here; high values mean tight binding
row,Binder,binding signal
1,B1,1.06 enrichment R
2,B2,1.35 enrichment R
3,B3,0.749 enrichment R
4,B4,3.55 enrichment R
5,B5,4.14 enrichment R
6,B6,3.8 enrichment R
7,B7,2.96 enrichment R
8,B8,3.98 enrichment R
9,B9,3.43 enrichment R
10,B10,5.04 enrichment R
11,B11,2.73 enrichment R
12,B12,2.12 enrichment R
13,B13,1.32 enrichment R
14,B14,0.863 enrichment R
15,B15,1.53 enrichment R
16,B16,0.44 enrichment R
17,B17,0.279 enrichment R
18,B18,1.07 enrichment R
19,B19,0.887 enrichment R
20,B20,4.71 enrichment R
21,B21,4.19 enrichment R
22,B22,0.684 enrichment R
